Test results reported in the supplement of paper PMC9262897, “Low-cost anti-mycobacterial drug discovery using engineered E. coli” (Nature Communications, 2022).
Where a name gives a salt, the structure may show the parent alone. ± gives the standard deviation of the averaged measurements.

Experiments:
Assay in all cases: growth (OD600 after 10 h); higher = more growth (less inhibition)
[1] = system: E. coli TESEC Alr+ wild-type control; settings: compound 0.1 mM; raw OD600 reference: median of DMSO wells 0.241, cell-free background 0.041
Description: (§1)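 TESEC Mtb Alr E. coli, or the Alr+ wild-type control, in 384-well plates with Prestwick library compounds at 0.1 mM and 1% DMSO, across arabinose induction levels of 1E3 to 1E7 nM. Growth is read as OD600 after 10 h at 37 °C in triplicate biological replicates.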

E. coli TESEC Mtb Alr [2] = settings: compound 0.1 mM
Description: as §1

E. coli TESEC Mtb Asd = settings: compound 0.1 mM
Description: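 TESEC E. coli strains in which the native enzyme is deleted and replaced by arabinose-inducible Mtb Asd, DapB, CysH or TrpD, each grown in its selective medium. Strains were screened against the Prestwick library at 0.1 mM and 1% DMSO in 384-well format at low and high arabinose induction. Growth is read as OD600 after 10 h in triplicate.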

[3] = system: E. coli TESEC Alr+ wild-type control; settings: compound 0.1 mM; raw OD600 reference: median of DMSO wells 0.49, cell-free background 0.052
Description: (§2)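 TESEC Mtb Alr E. coli (ΔaraC ΔtolC ΔentC Δalr ΔdadX, arabinose-inducible Mtb Alr) or the Alr+ wild-type control strain, grown in defined M9-fructose medium without D-alanine in 96-well plates with Prestwick library compounds at 0.1 mM and 1% DMSO. Low Alr induction is 0.1 µM arabinose and high induction is 10 mM arabinose.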

E. coli TESEC Mtb Alr [4] = settings: compound 0.1 mM; remark: listed apart in the source
Description: as §2

[5] = arabinose 1000 nM, raw OD600 reference: median of DMSO wells 0.294, cell-free background 0.041
[6] = arabinose 10000 nM, raw OD600 reference: median of DMSO wells 0.264, cell-free background 0.041
[7] = arabinose 100000 nM, raw OD600 reference: median of DMSO wells 0.201, cell-free background 0.041
[8] = arabinose 1000000 nM, raw OD600 reference: median of DMSO wells 0.193, cell-free background 0.041
[9] = arabinose 10000000 nM, raw OD600 reference: median of DMSO wells 0.146, cell-free background 0.041
[10] = arabinose induction (level): High, raw OD600 reference: median of DMSO wells 0.331, cell-free background 0.041
[11] = arabinose induction (level): Low, raw OD600 reference: median of DMSO wells 0.417, cell-free background 0.041
[12] = arabinose 100 nM, raw OD600 reference: median of DMSO wells 0.413, cell-free background 0.052
[13] = arabinose 10000000 nM, raw OD600 reference: median of DMSO wells […], cell-free background 0.052

SMILES | growth [1] | growth (E. coli TESEC Mtb Alr [2]; [5]) | growth (E. coli TESEC Mtb Alr [2]; [6]) | growth (E. coli TESEC Mtb Alr [2]; [7]) | growth (E. coli TESEC Mtb Alr [2]; [8]) | growth (E. coli TESEC Mtb Alr [2]; [9]) | growth (E. coli TESEC Mtb Asd; [10]) | growth (E. coli TESEC Mtb Asd; [11]) | growth [3] | growth (E. coli TESEC Mtb Alr [4]; [12]) | growth (E. coli TESEC Mtb Alr [4]; [13])
Nc1nc(Cl)nc2c1ncn2[C@H]1C[C@H](O)[C@@H](CO)O1 [Cladribine] | 0.263 ± 0.14 | 0.165 ± 0.0084 | 0.0701 ± 0.0033 | 0.118 ± 0.018 | 0.0623 ± 0.0011 | 0.07457 ± 0.00035 | 0.409 ± 0.08 | 0.217 ± 0.015 | 0.577 ± 0.12 | 0.42 ± 0.0056 | 0.219 ± 0.031
C1CCC(C(CC2CCCCN2)C2CCCCC2)CC1 (stereo not drawn) [Perhexiline maleate] | 0.0393 ± 0.0002 | 0.0389 ± 0.00046 | 0.03913 ± 0.00021 | 0.0407 ± 0.00064 | 0.03897 ± 0.00023 | 0.0389 ± 0.0004 | 0.04767 ± 0.00047 | 0.048 ± 0.0016 | 0.0486 ± 0.00055 | 0.168 ± 0.18 | 0.0522 ± 0.0012
O=C(O)c1cc(-c2ccc(F)cc2F)ccc1O [Diflunisal] | 0.128 ± 0.0035 | 0.151 ± 0.018 | 0.105 ± 0.0038 | 0.119 ± 0.003 | 0.086 ± 0.0022 | 0.112 ± 0.0029 | 0.218 ± 0.059 | 0.139 ± 0.0027 | 0.279 ± 0.0091 | 0.248 ± 0.052 | 0.136 ± 0.006
COc1cc2nc(N3CCN(C(=O)C4COc5ccccc5O4)CC3)nc(N)c2cc1OC (stereo not drawn) [Doxazosin mesylate] | 0.054 ± 0.0033 | 0.047 ± 0.002 | 0.0476 ± 0.00044 | 0.0463 ± 0.0012 | 0.04047 ± 5.8e-05 | 0.0449 ± 0.0026 | 0.092 ± 0.023 | 0.0521 ± 0.004 | 0.0495 ± 0.0017 | 0.277 ± 0.2 | 0.0514 ± 0.0015
C#CCN[C@@H]1CCc2ccccc21 [Rasagiline] | 0.224 ± 0.0077 | 0.281 ± 0.012 | 0.263 ± 0.011 | 0.19 ± 0.011 | 0.194 ± 0.023 | 0.142 ± 0.0024 | 0.245 ± 0.065 | 0.342 ± 0.075 | 0.547 ± 0.014 | 0.421 ± 0.011 | 0.322 ± 0.0094
CN1CCN(CCCN2c3ccccc3Sc3ccc(S(=O)(=O)N(C)C)cc32)CC1 [Thioproperazine dimesylate] | 0.181 ± 0.0045 | 0.165 ± 0.0059 | 0.196 ± 0.0078 | 0.195 ± 0.0039 | 0.106 ± 0.0049 | 0.173 ± 0.0023 | 0.171 ± 0.017 | 0.246 ± 0.049 | 0.409 ± 0.041 | 0.404 ± 0.0053 | 0.232 ± 0.0024
O=C(CCCN1CCC(O)(c2ccc(Br)cc2)CC1)c1ccc(F)cc1 [Bromperidol] | 0.215 ± 0.0079 | 0.287 ± 0.0074 | 0.265 ± 0.0061 | 0.218 ± 0.028 | 0.179 ± 0.0028 | 0.148 ± 0.0045 | 0.254 ± 0.025 | 0.344 ± 0.092 | 0.381 ± 0.013 | 0.417 ± 0.0095 | 0.306 ± 0.022
CCCOc1ccc2[nH]c(NC(=O)OC)nc2c1 [Oxibendazol] | 0.264 ± 0.025 | 0.309 ± 0.021 | 0.269 ± 0.0059 | 0.213 ± 0.028 | 0.183 ± 0.0022 | 0.151 ± 0.0057 | 0.353 ± 0.1 | 0.425 ± 0.048 | 0.518 ± 0.085 | 0.409 ± 0.0096 | 0.345 ± 0.039
Cc1cc(N)c2ccccc2[n+]1CCCCCCCCCC[n+]1c(C)cc(N)c2ccccc21 [Dequalinium dichloride] | 0.048 ± 0.0004 | 0.04803 ± 0.00032 | 0.0469 ± 0.00052 | 0.04963 ± 0.00015 | 0.0458 ± 0.00071 | 0.049 ± 0.0001 | 0.0691 ± 0.0051 | 0.0634 ± 0.006 | 0.0513 ± 0.0018 | 0.0979 ± 0.005 | 0.0648 ± 0.0024
NC[C@H]1CC[C@H](C(=O)O)CC1 [Tranexamic acid] | 0.254 ± 0.0017 | 0.293 ± 0.0074 | 0.282 ± 0.0046 | 0.215 ± 0.031 | 0.186 ± 0.002 | 0.141 ± 0.0029 | 0.381 ± 0.056 | 0.446 ± 0.026 | 0.456 ± 0.04 | 0.411 ± 0.0076 | 0.349 ± 0.0049
CC(=O)N[C@@H](CC(=O)N[C@@H](CCC(=O)O)C(=O)O)C(=O)O [Spaglumic acid] | 0.237 ± 0.0082 | 0.289 ± 0.013 | 0.284 ± 0.015 | 0.197 ± 0.0095 | 0.198 ± 0.0026 | 0.143 ± 0.0028 | 0.227 ± 0.021 | 0.426 ± 0.026 | 0.522 ± 0.037 | 0.434 ± 0.0089 | 0.327 ± 0.0062
CCN(CC)CCNc1ccc(CO)c2sc3ccccc3c(=O)c12 [Hycanthone] | 0.0743 ± 0.0024 | 0.0851 ± 0.0084 | 0.0559 ± 0.00057 | 0.1 ± 0.0034 | 0.0552 ± 0.00075 | 0.0769 ± 0.0069 | 0.0901 ± 0.025 | 0.075 ± 0.0065 | 0.377 ± 0.0077 | 0.365 ± 0.042 | 0.232 ± 0.033
NS(=O)(=O)c1cc(C(=O)O)cc(N2CCCC2)c1Oc1ccccc1 [Piretanide] | 0.243 ± 0.0085 | 0.28 ± 0.0043 | 0.278 ± 0.0094 | 0.22 ± 0.025 | 0.202 ± 0.0072 | 0.134 ± 0.0051 | 0.405 ± 0.0083 | 0.4 ± 0.034 | 0.444 ± 0.0057 | 0.4122 ± 0.0034 | 0.341 ± 0.0064
Nc1nnc(-c2cccc(Cl)c2Cl)c(N)n1 [Lamotrigine] | 0.14 ± 0.0084 | 0.206 ± 0.028 | 0.203 ± 0.0052 | 0.216 ± 0.014 | 0.21 ± 0.0054 | 0.179 ± 0.0078 | 0.236 ± 0.025 | 0.168 ± 0.019 | 0.46 ± 0.021 | 0.413 ± 0.029 | 0.386 ± 0.029
NC(=O)N1c2ccccc2C=Cc2ccccc21 [Carbamazepine] | 0.241 ± 0.0068 | 0.281 ± 0.0037 | 0.239 ± 0.0011 | 0.182 ± 0.032 | 0.173 ± 0.0066 | 0.142 ± 0.00057 | 0.36 ± 0.013 | 0.35 ± 0.059 | 0.491 ± 0.0058 | 0.405 ± 0.0088 | 0.272 ± 0.12
NNC(=O)c1ccncc1 [Isoniazid] | 0.242 ± 0.0073 | 0.288 ± 0.006 | 0.275 ± 0.0043 | 0.239 ± 0.052 | 0.186 ± 0.007 | 0.139 ± 0.0028 | 0.396 ± 0.028 | 0.429 ± 0.083 | 0.458 ± 0.054 | 0.405 ± 0.0067 | 0.359 ± 0.022
CCOC(=O)OC(C)OC1=C(C(=O)Nc2ccccn2)N(C)S(=O)(=O)c2ccccc21 (stereo not drawn) [Ampiroxicam] | 0.228 ± 0.015 | 0.27 ± 0.0052 | 0.255 ± 0.0083 | 0.183 ± 0.018 | 0.165 ± 0.007 | 0.157 ± 0.0076 | 0.237 ± 0.034 | 0.339 ± 0.033 | 0.582 ± 0.1 | 0.415 ± 0.01 | 0.293 ± 0.019
Nc1ccc(C(=O)O)c(O)c1 [4-aminosalicylic acid] | 0.247 ± 0.0075 | 0.305 ± 0.011 | 0.277 ± 0.0057 | 0.201 ± 0.017 | 0.19 ± 0.004 | 0.153 ± 0.0068 | 0.222 ± 0.024 | 0.377 ± 0.086 | 0.545 ± 0.044 | 0.422 ± 0.0061 | 0.302 ± 0.014
